A short description of assay [1]: Viability qHTS for spleen associated tyrosine kinase inhibitor (SYKi) naive MV4-11 cells (AID 1963823). Further: nearly all actives have a fitted effect of over 40% in size. Put shortly: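 SYK inhibitor-naive MV4-11 cells, 500 per well, exposed to compounds for 72 hr at 37 C, 5% CO2. Viability read as CellTiter-Glo luminescence after 10 min at room temperature.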
The nature of assay [2]: Viability qHTS for spleen associated tyrosine kinase inhibitor (SYKi) drug resistant MV4-11 cells (AID 1963824). Further: nearly all actives have a fitted effect of over 35% in size. Put shortly:
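SYK-inhibitor-resistant MV4-11 AML cells were seeded at 500 per well onto compound and cultured 72 hours (37 °C, 5% CO2). CellTiter-Glo was then added, and after 10 min at room temperature, luminescence gave viability.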

Assay [3] can be described thus: Quantitative highthroughput screen to assess conditional lethalithy of NOMO1 cells grown in RPMI1640 with dialyzed fetal bovine serum (RPMI+ds) (AID 1963877). Further: nearly all actives have a fitted effect of over 30% in size.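 On Viability: series mostly up to about 46 µM; 100% = DMSO control wells and 0% = empty wells.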 An outline of the steps: (§1)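 Each medium arm—HPLM with 10% dialyzed FBS, or RPMI1640 with 5 mM glucose and 10% untreated or dialyzed FBS—was screened against an 11-point, 3-fold compound titration for 48 h at 37 °C, with CellTiter-Glo luminescence as endpoint.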

Assay [4] is described as follows: Quantitative highthroughput screen to assess conditional lethalithy of P12 Ichikawa cells grown in Human Plasma-Like Medium with dialyzed fetal bovine serum (HPLM+ds) (AID 1963879). Further: nearly all actives have a fitted effect of over 35% in size. On Viability: series mostly up to about 46 µM. To be noted: Potency: viability. Put shortly:
as §1

A short description of assay [5]: Quantitative highthroughput screen to assess conditional lethalithy of P12 Ichikawa cells grown in RPMI1640 with untreated serum (RPMI+s) (AID 1963881). Further: nearly all actives have a fitted effect of over 35% in size.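 On Viability: series mostly up to about 46 µM; 100% = DMSO wells and 0% = empty wells without cells.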 To be noted: Potency: viability. An outline of the steps: as §1
Assay [6] in a line: Quantitative highthroughput screen to assess conditional lethalithy of SEM cells grown in Human Plasma-Like Medium with dialyzed fetal bovine serum (HPLM+ds) (AID 1963882). Further: nearly all actives have a fitted effect of over 35% in size. On Viability: series mostly up to about 46 µM. Put shortly:
as §1

A short description of assay [7]: Cellular viability qHTS for adrenocortical cancer (ACC) cell line SW-13 (AID 1963989). Further: nearly all actives have a fitted effect of over 65% in size.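 On activity (max response): cells grown in serum-free medium with ITS supplement; on the % scale 0 is the no-effect control and ±100 the full control effect.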 To be noted: SW-13 ACC cells viability, CellTiter-Glo, 48 h; activity (max response): stronger effect = lower value. Put shortly: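 Luminescent ATP read-out (CellTiter-Glo, 20 min at room temperature) measured metabolically competent SW-13 cells after 48 h compound treatment. Final concentrations spanned up to 46 uM; bortezomib served as positive control.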
A general note: In qHTS, concentration-response curves come from the screen itself.

A short description of assay [8]: Quantitative highthroughput screen to assess conditional lethalithy of NOMO1 cells grown in Human Plasma-Like Medium with dialyzed fetal bovine serum (HPLM+ds) (AID 1963878). Further: nearly all actives have a fitted effect of over 35% in size.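 On Viability: 100% = DMSO wells and 0% = empty wells on each plate.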 Put shortly: as §1
A short description of assay [9]: Quantitative highthroughput screen to assess conditional lethalithy of SEM cells grown in RPMI1640 with unreated serum (RPMI+s) (AID 1963883). Further: nearly all actives have a fitted effect of over 35% in size.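 On Viability: 100% = DMSO wells and 0% = empty wells without cells.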 Put shortly: as §1
Assay [10] can be described thus: Quantitative highthroughput screen to assess conditional lethalithy of SEM cells grown in RPMI1640 with dialyzed fetal bovine serum (RPMI+ds) (AID 1963884). Further: nearly all actives have a fitted effect of over 35% in size.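 On Viability: series mostly up to about 46 µM; 100% = DMSO control wells and 0% = empty wells without cells.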 An outline of the steps:
as §1

Assay [11] can be described thus: Cellular viability qHTS for adrenocortical cancer (ACC) cell line NCI-H295R (AID 1963990). Further: nearly all actives have a fitted effect of over 60% in size. An outline of the steps:
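IC50 and maximal efficacy derive from four-parameter logistic modelling of titration curves, with reads scaled between DMSO-only wells (0%) and doxorubicin hydrochloride (100% inhibition). Compounds spanned up to 46 uM over 48 h.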

Assay [12] can be described thus: Quantitative highthroughput screen to assess conditional lethalithy of P12 Ichikawa cells grown in RPMI1640 with dialyzed fetal bovine serum (RPMI+ds) (AID 1963880). Further: nearly all actives have a fitted effect of over 35% in size.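 On Viability: 100% = DMSO wells and 0% = empty wells on each plate.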 Conditions: Potency: P12-Ichikawa viability. An outline of the steps:
as §1

Where “and” joins values, the source holds several entries; their conditions need not be identical. Equal values may be shown once. Results filed as inconclusive are left out. The source holds several records for some structures; these can differ, active in one and inactive in another. Calls of active or inactive are those of the source. The call rests on the fitted dose curve; in most records, active means well fitted curve in the direction sought with a large enough effect; inconclusive means small, poorly fitted or top-dose-only effect, or another doubt; inactive means no such curve, though single readings can be large; an effect the other way counts as inactive or inconclusive.
Potency means the concentration at half of the fitted maximal effect.

For the compound `CC(C)(C)Cn1c(N)nc2ccc(-c3[nH]c(C(C)(C)C)nc3-c3ccc(F)cc3)nc21`, the Potency is 16.6 µM (active) in assay [1]; 461 nM (active) and 14.8 µM (active) in [2]; 25.1 µM (active) in assay [7]. Besides, the Potency result in assay [3], in assay [4], in assay [5] and in assay [6] was “inactive” each time.
Regarding `O=C(Nc1nnc(-c2ccco2)o1)c1cc(-c2ccccc2)nc2ccccc12`, the Potency is 13.2 µM (active) in [1]; 13.2 µM (active) in assay [2]; 5.9 µM (active) in assay [8]; 4.69 µM (active) in [4]; 26.4 µM (active) in assay [5]; 4.69 µM (active) in assay [9]. The figures for the Potency in assay [10], in assay [7] and in [11] were 20.9 µM (active), 20 µM (active) and 10 µM (active), respectively.
With `Nc1c2c(nc3ccccc13)CCCC2`, the Potency entry in assay [1], in [4], in assay [12], in assay [6], in [9] and in [10] was “inactive” each time. The Potency entry in [11] was “inactive”. In addition, the Potency entry in assay [2] was “inactive and 18.6 µM (active)”; in assay [3] it was 14.8 µM (active). Further, the activity (max response) in [7] was -1.99% (inactive) and -7.86% (inactive).
With `COc1cc2c(Nc3ccc(NC(=O)c4ccccc4)cc3)ncnc2cc1OCCCN1CCOCC1`, the Potency is 1.16 µM (active) and 1.86 µM (active) in [1]; 2.06 µM (active) and 2.09 µM (active) in assay [2]; 3.72 µM (active) in assay [4]; 3.32 µM (active) in assay [12]; 4.69 µM (active) in assay [5]; 3.72 µM (active) in [9]. The values for the Potency in assay [10] and in assay [11] were 2.96 µM (active) and 15.8 µM (active), respectively. Also, in [8], the Potency entry is “inactive”. In assay [7], the activity (max response) is -24.4% (inactive).
As for `CC[C@@]1(O)C[C@H](O[C@H]2C[C@H](N(C)C)[C@H](O[C@H]3C[C@H](O)[C@H](O[C@H]4CCC(=O)[C@H](C)O4)[C@H](C)O3)[C@H](C)O2)c2c(cc3c(c2O)C(=O)c2c(O)cccc2C3=O)[C@@H]1C(=O)OC`, the Potency in assay [1] was 1.66 µM (active); in assay [2], 1.32 µM (active); in [8] it was 1.18 µM (active); in assay [12] it was 16.6 µM (active); in assay [10] it was 0.0662 µM (active); in assay [7] it was 10 µM (active). Besides, the Potency in assay [11] is 22.4 µM (active). In addition, in [4], the Potency entry is “inactive”.
Turning to `Cn1cc(-c2[nH]c3cc(NC(=O)[C@H](N)C4CCCCC4)cc4c3c2C=NNC4=O)cn1`, the Potency in assay [1] was 0.0661 µM (active); in [2], 164 nM (active) and 83.3 nM (active); in assay [3], 5.26 µM (active); in assay [4] it was 16.6 µM (active); in [12], 6.62 µM (active); in assay [5], 7.43 µM (active). Also, the Potency in assay [6] was 2.96 µM (active); in [10], 1.18 µM (active). In assay [11], the Potency result was “inactive”.
With `NCCCC(O)(P(=O)(O)O)P(=O)(O)O`, the Potency result in assay [1], in assay [2] and in [11] was “inactive” each time. Also, the Potency in assay [3] was 16.6 µM (active); in [6], 16.6 µM (active); in assay [9], 2.96 µM (active); in assay [10] it was 3.72 µM (active). The activity (max response) in [7] was -4.27% (inactive).
Consider `Cn1c(Nc2ccc(C(F)(F)F)cc2)nc2cc(Oc3ccnc(-c4ncc(C(F)(F)F)[nH]4)c3)ccc21`, for which the Potency in [1] was 2.91 µM (active); in [2], 1.3 µM (active); in assay [3], 23.5 µM (active); in assay [12], 18.7 µM (active); in assay [5] it was 14.8 µM (active); in assay [6], 9.35 µM (active). In addition, the Potency in assay [9] is 4.69 µM (active). Besides, in assay [7], the activity (max response) is -8.43% (inactive).
`CCCCc1oc2ccccc2c1C(=O)c1cc(I)c(OCCN(CC)CC)c(I)c1`: the Potency in assay [1] was 18.8 µM (active) and 16.6 µM (active); in assay [2], 23.7 µM (active) and 18.6 µM (active); in assay [3] it was 20.9 µM (active); in assay [7], 31.6 µM (active); in assay [11], 22.4 µM (active). The Potency entry in assay [4], in assay [12], in assay [6], in [9] and in [10] was “inactive” in each case.
For the compound `CC(C)C[C@H](NC(=O)CNC(=O)c1cc(Cl)ccc1Cl)B(O)O`, the Potency in assay [1] is 0.0934 µM (active); in assay [2] it was 0.0934 µM (active); in assay [3] it was 0.418 µM (active); in assay [7] it was 2 µM (active).
As for `Cc1cn(CCN2CCN(c3ccccc3-c3cc(C#N)cc(C(=O)NCCCN4CCCC4)c3)CC2)c2ccccc12`, the Potency in assay [1] is 3.72 µM (active); in assay [2], 3.66 µM (active) and 3.32 µM (active); in assay [3] it was 10.5 µM (active); in assay [4], 8.31 µM (active); in assay [12] it was 7.41 µM (active); in assay [5] it was 8.31 µM (active). Besides, the Potency in [6] is 6.6 µM (active); in assay [9] it was 13.2 µM (active); in assay [7], 22.4 µM (active); in assay [11], 5.62 µM (active).
On to `c1nc2nc(Nc3ccc(N4CCOCC4)cc3)nc(NC3CCCCC3)c2[nH]1`, for which the Potency in assay [1] is 224 nM (active) and 209 nM (active); in [2], 317 nM (active) and 366 nM (active); in assay [8] it was 14.8 µM (active); in assay [4] it was 3.32 µM (active); in assay [5] it was 2.64 µM (active); in assay [9], 2.35 µM (active). Moreover, the Potency in assay [10] was 2.35 µM (active); in assay [11], 2.82 µM (active).
`Cc1cccc2c1CC[C@H](CN1CCC(c3c(Cl)cccc3Cl)CC1)C[C@@H]2O`: the Potency was 3.26 µM (active) in [1], 2.59 µM (active) in assay [2] and 8.33 µM (active) in [8]. Also, in assay [4], the Potency result is “inactive”.
`CC1CCC(C(=O)N(c2cc(C#CC(C)(C)C)sc2C(=O)O)C2CCC(O)CC2)CC1` (stereo unspecified): the Potency is 16.4 µM (active) in assay [1]; 11.8 µM (active) and 14.6 µM (active) in assay [2]; 5.26 µM (active) in [8].
For `Nc1nccc(Oc2ccc(NC(=O)c3c[nH]cc(-c4ccc(F)cc4)c3=O)cc2F)c1Cl`, the Potency was 0.0295 µM (active) in [1]; 0.0291 µM (active) in assay [2]; 20.9 µM (active) in [8]; 26.4 µM (active) in [12]; 0.59 µM (active) in [9]; 8.91 µM (active) in assay [7]. Further, the Potency in [11] was 10 µM (active).
Turning to `CN(C)C1CCN(C(=O)c2ccc(NC(=O)Nc3nc(N4CCOCC4)nc(N4CCOCC4)n3)cc2)CC1`, the Potency was 25.2 nM (active) and 37.2 nM (active) in [1]; 35.5 nM (active) and 59 nM (active) in assay [2]; 0.0235 µM (active) in assay [8]; 0.0743 µM (active) in [6]; 0.166 µM (active) in assay [9]; 0.296 µM (active) in assay [10].

The record behind these values is PubChem BioAssay (NCATS).
